# Several values for one entry are separate records, joined by “and”; a condition that tells them apart may be missing. Identical values can stand only once. Like-named read-outs stand apart in the source and are kept apart here.
# What was measured:
# [1] = system: PKMYT1; conditions: concentration: 1 μM, replicates: in singlicate, n = 1
# [2] = system: PKN1; conditions: concentration: 1 μM, replicates: in singlicate, n = 1
# [3] = system: PKN2; conditions: concentration: 1 μM, replicates: in singlicate, n = 1
# [4] = system: PLK1; conditions: n = 1
# [5] = system: PLK2; conditions: concentration: 1 μM, replicates: in singlicate, n = 1
# [6] = system: PLK3; conditions: concentration: 1 μM, replicates: in singlicate; n = 1
# [7] = system: PLK4; conditions: concentration: 1 μM, replicates: in singlicate, n = 1
# [8] = system: PRKCD; conditions: concentration: 1 μM, replicates: in singlicate, n = 1
# [9] = system: PRKCE; conditions: concentration: 1 μM, replicates: in singlicate, n = 1
# [10] = system: PRKCH; conditions: concentration: 1 μM, replicates: in singlicate, n = 1
# [11] = system: PRKCI; conditions: concentration: 1 μM, replicates: in singlicate, n = 1
# [12] = system: PRKCQ; conditions: concentration: 1 μM, replicates: in singlicate, n = 1
# [13] = system: PRKD1; conditions: concentration: 1 μM, replicates: in singlicate, n = 1
# [14] = system: PRKD2; conditions: concentration: 1 μM, replicates: in singlicate, n = 1
# [15] = system: PRKD3; conditions: concentration: 1 μM, replicates: in singlicate; n = 1
# [16] = system: PRKG1; conditions: concentration: 1 μM, replicates: in singlicate, n = 1
# [17] = system: PRKG2; conditions: concentration: 1 μM, replicates: in singlicate, n = 1
# [18] = system: T1, PRKR; conditions: concentration: 1 μM, replicates: in singlicate, n = 1
# T1 construct: gene EIF2AK2
# [19] = system: PRKX; conditions: concentration: 1 μM, replicates: in singlicate, n = 1
# [20] = system: PRP4; conditions: concentration: 1 μM, replicates: in singlicate, n = 1
# [21] = concentration: 1 μM, replicates: in singlicate
# 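Note: KINOMEscan kinase panel screen.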
smiles,measurement,setting,value
CC(C)(CN)c1nc(-c2ccc(Cl)c(O)c2)c(-c2ccncc2)[nH]1.O=C(O)C(F)(F)F [SB-477794],%Inh,[1]; 1 µM,28% and 26%
same,%Inh,[2]; 1 µM,23% and 0%
same,%Inh,[3]; 1 µM,0% and 21%
same,%Inh,"[4]; concentration: 1 μM, replicates: in singlicate, 1 µM",4% and 1%
same,%Inh,[5]; 1 µM,0% and 15%
same,%Inh,[6],0%
same,%Inh,[7]; 1 µM,5% and 0%
same,%Inh,[8]; 1 µM,78% and 87%
same,%Inh,[9]; 1 µM,96% and 96.3%
same,%Inh,[10]; 1 µM,92.9% and 94.1%
same,%Inh,[11]; 1 µM,97.5% and 97.8%
same,%Inh,[12]; 1 µM,75% and 76%
same,%Inh,[13]; 1 µM,92.4% and 93.9%
same,%Inh,[14]; 1 µM,89% and 91.8%
same,%Inh,[15],100%
same,%Inh,[16]; 1 µM,0% and 20%
same,%Inh,[17]; 1 µM,0% and 10%
same,%Inh,[18]; 1 µM,0% and 12%
same,%Inh,[19]; 1 µM,21% and 22%
same,%Inh,[20]; 1 µM,69% and 33%
Fc1ccc(-c2ncn(CCCN3CCOCC3)c2-c2cccnc2)cc1 [SB-211743],%Inh,[1],0%
same,%Inh,[2],0%
same,%Inh,[3],13%
same,%Inh,[4]; [21],0%
same,%Inh,[5],0%
same,%Inh,[6],15%
same,%Inh,[7],0%
same,%Inh,[8],6%
same,%Inh,[9],0%
same,%Inh,[10],0%
same,%Inh,[11],23%
same,%Inh,[12],0%
same,%Inh,[13],0%
same,%Inh,[14],6%
same,%Inh,[15],0%
same,%Inh,[16],35%
same,%Inh,[17],0%
same,%Inh,[18],0%
same,%Inh,[19],0%
same,%Inh,[20],0%
Nc1nccc(-c2c(-c3ccc(F)cc3)ncn2C2CCN(CC(F)(F)F)CC2)n1 [SB-236560],%Inh,[1],20%
same,%Inh,[2],0%
same,%Inh,[3],0%
same,%Inh,[4]; [21],0%
same,%Inh,[5],0%
same,%Inh,[6],0%
same,%Inh,[7],17%
same,%Inh,[8],0%
same,%Inh,[9],19%
same,%Inh,[10],0%
same,%Inh,[11],14%
same,%Inh,[12],12%
same,%Inh,[13],0%
same,%Inh,[14],0%
same,%Inh,[15],0%
same,%Inh,[16],0%
same,%Inh,[17],27%
same,%Inh,[18],0%
same,%Inh,[19],0%
same,%Inh,[20],7%
CC(C)Oc1ccc2c(-c3ccnc(Nc4ccc(N5CCN(C)CC5)cc4)n3)cnn2n1 [GW696155],%Inh,[1],0%
same,%Inh,[2],31%
same,%Inh,[3],4%
same,%Inh,[4]; [21],25%
same,%Inh,[5],62%
same,%Inh,[6],95.9%
same,%Inh,[7],96.8%
same,%Inh,[8],0%
same,%Inh,[9],28%
same,%Inh,[10],0%
same,%Inh,[11],26%
same,%Inh,[12],0%
same,%Inh,[13],86%
same,%Inh,[14],97.6%
same,%Inh,[15],100%
same,%Inh,[16],0%
same,%Inh,[17],4%
same,%Inh,[18],92.2%
same,%Inh,[19],0%
same,%Inh,[20],95%
COCCNC(=O)c1ccc(-c2cc(C(=O)NC3CC3)cc(F)c2C)cc1 [GW868318],%Inh,[1],10%
same,%Inh,[2],0%
same,%Inh,[3],20%
same,%Inh,[4]; [21],66%
same,%Inh,[5],46%
same,%Inh,[6],33%
same,%Inh,[7],34%
same,%Inh,[8],15%
same,%Inh,[9],36%
same,%Inh,[10],0%
same,%Inh,[11],9%
same,%Inh,[12],2%
same,%Inh,[13],2%
same,%Inh,[14],0%
same,%Inh,[15],0%
same,%Inh,[16],7%
same,%Inh,[17],27%
same,%Inh,[18],4%
same,%Inh,[19],0%
same,%Inh,[20],0%
COc1cc2ncn(-c3cc(OCc4sccc4Cl)c(C(N)=O)s3)c2cc1OC [GSK448459],%Inh,[1],0%
same,%Inh,[2],0%
same,%Inh,[3],0%
same,%Inh,[4]; 1 µM,100%
same,%Inh,[5],99.5%
same,%Inh,[6],99.5%
same,%Inh,[7],4%
same,%Inh,[8],0%
same,%Inh,[9],0%
same,%Inh,[10],0%
same,%Inh,[11],10%
same,%Inh,[12],0%
same,%Inh,[13],0%
same,%Inh,[14],0%
same,%Inh,[15],0%
same,%Inh,[16],14%
same,%Inh,[17],13%
same,%Inh,[18],0%
same,%Inh,[19],0%
same,%Inh,[20],26%
Cc1ccc(C(=O)NCC(N)=O)cc1-n1c(C)cc(OCc2ccc(F)cc2F)c(Br)c1=O,%Inh,[1],22%
same,%Inh,[2],6%
same,%Inh,[3],0%
same,%Inh,[4]; [21],0%
same,%Inh,[5],0%
same,%Inh,[6],0%
same,%Inh,[7],0%
same,%Inh,[8],33%
same,%Inh,[9],2%
same,%Inh,[10],1%
same,%Inh,[11],36%
same,%Inh,[12],26%
same,%Inh,[13],23%
same,%Inh,[14],0%
same,%Inh,[15],15%
same,%Inh,[16],0%
same,%Inh,[17],12%
same,%Inh,[18],0%
same,%Inh,[19],22%
same,%Inh,[20],0%
NS(=O)(=O)c1cccc(-c2ccc3nccc(-c4cccc(S(N)(=O)=O)c4)c3c2)c1 [GW867253],%Inh,[1],3%
same,%Inh,[2],0%
same,%Inh,[3],11%
same,%Inh,[4]; [21],24%
same,%Inh,[5],19%
same,%Inh,[6],30%
same,%Inh,[7],14%
same,%Inh,[8],23%
same,%Inh,[9],18%
same,%Inh,[10],0%
same,%Inh,[11],0%
same,%Inh,[12],0%
same,%Inh,[13],0%
same,%Inh,[14],0%
same,%Inh,[15],0%
same,%Inh,[16],28%
same,%Inh,[17],0%
same,%Inh,[18],4%
same,%Inh,[19],0%
same,%Inh,[20],0%
COc1ccc(S(=O)(=O)NC2CCN(c3cc(C)nc(Nc4cccc(C#N)c4)n3)CC2)cc1.O=C(O)C(F)(F)F [GSK1653539],%Inh,[1],0%
same,%Inh,[2],0%
same,%Inh,[3],0%
same,%Inh,[4]; [21],0%
same,%Inh,[5],0%
same,%Inh,[6],0%
same,%Inh,[7],0%
same,%Inh,[8],0%
same,%Inh,[9],0%
same,%Inh,[10],11%
same,%Inh,[11],3%
same,%Inh,[12],0%
same,%Inh,[13],60%
same,%Inh,[14],19%
same,%Inh,[15],48%
same,%Inh,[16],0%
same,%Inh,[17],0%
same,%Inh,[18],1%
same,%Inh,[19],0%
same,%Inh,[20],3%
COC(=O)Nc1nc2cc(Oc3ccc(NC(=O)Nc4cc(F)ccc4F)cc3)ccc2[nH]1.Cl [GW701424],%Inh,[1],0%
same,%Inh,[2],0%
same,%Inh,[3],0%
same,%Inh,[4]; [21],0%
same,%Inh,[5],0%
same,%Inh,[6],0%
same,%Inh,[7],0%
same,%Inh,[8],0%
same,%Inh,[9],12%
same,%Inh,[10],5%
same,%Inh,[11],0%
same,%Inh,[12],0%
same,%Inh,[13],0%
same,%Inh,[14],0%
same,%Inh,[15],6%
same,%Inh,[16],0%
same,%Inh,[17],0%
same,%Inh,[18],0%
same,%Inh,[19],0%
same,%Inh,[20],62%
